The values below come from PubChem BioAssay (NCATS).

Results filed as inconclusive are left out. Calls of active or inactive are those of the source. Unless noted, calls come from the whole dose curve; as a rule, active = well fitted curve in the direction sought with a large enough effect; inconclusive = small, poorly fitted or top-dose-only effect, or another doubt; inactive = no such curve, though single readings can be large; an effect the other way counts as inactive or inconclusive.

One assay in a line: qHTS assay for cell viability of the p53RE-bla HCT-116 cell line (AID 743292). Note: % is set by controls: 0 for no effect and ±100 for the full control effect; nearly all actives have a fitted effect of over 55% in size. The note with it: p53RE-bla HCT-116 viability, ATP luminescence, 16 h; series mostly up to 95 µM. Put shortly:
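CellSensor p53RE-bla HCT-116 cells, 4,000/well, preincubated 5 h at 37 C, then exposed to compounds in DMSO for 16 h at 37 C. Viability read as CellTiter-Glo luminescence (intracellular ATP) after 30 min at room temperature.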
As for `COc1cc(Cc2cnc(N)nc2N)cc(OC)c1OC`, the outcome was inactive. On to `Nc1ncn([C@@H]2O[C@H](CO)[C@@H](O)[C@H]2O)c(=O)n1`, for which the outcome was inactive. On the same count and under the same terms, the same measure for `CC(=O)Nc1nnc(S(N)(=O)=O)s1`: “inactive”. Same read-out and setting: the result for `C[C@]12CCC(=O)C=C1CC[C@@H]1[C@@H]2C(=O)C[C@@]2(C)[C@H]1CC[C@]2(O)C(=O)CO` reads “inactive”; that for `Cc1ccc(S(=O)(=O)NC(=O)NN2CCCCCC2)cc1`, “inactive”; that for `CC(=O)[C@@]1(O)CC[C@H]2[C@@H]3CCC4=CC(=O)CC[C@]4(C)[C@H]3CC[C@@]21C`, “inactive”. The same measure, in the same setting: the same measure for `CCCCOCCOCCOCc1cc2c(cc1CCC)OCO2`: “inactive”; for `O=C(O)CCCCCCCC(=O)O`: “inactive”; for `NC(=O)N1c2ccccc2C=Cc2ccccc21`: “inactive”. Regarding `CCCCNC(=O)NS(=O)(=O)c1ccc(C)cc1`, the result was inactive. Same read-out and setting: the result for `C[C@]12C=CC(=O)C=C1CC[C@H]1[C@@H]3C[C@@H](O)[C@](O)(C(=O)CO)[C@@]3(C)C[C@H](O)[C@@]12F` reads “inactive”; that for `CN=C(NC#N)NCCSCc1nc[nH]c1C`, “inactive”.

For the compound `NC(=Nc1ccccc1)Nc1ccccc1`, the call was inactive. On the same count and under the same terms, the same measure for `Nc1nc(N)c2nc(-c3ccccc3)c(N)nc2n1`: “inactive”; for `COC(=O)[C@H]1[C@H]2C[C@@H]3c4[nH]c5cc(OC)ccc5c4CCN3C[C@H]2C[C@@H](OC(=O)c2cc(OC)c(OC)c(OC)c2)[C@@H]1OC`: “inactive”. Same read-out and setting: the same measure for `O=c1[nH]c(=O)n([C@H]2C[C@H](O)[C@@H](CO)O2)cc1Br`: “inactive”. Take `COc1ccc(CN(CCN(C)C)c2ccccn2)cc1`: the compound was called inactive. Still for that read-out and setting: the result for `CC(C)(Oc1ccc(CCNC(=O)c2ccc(Cl)cc2)cc1)C(=O)O` reads “inactive”.

A short description of a further assay: qHTS profiling for inhibitors of Plasmodium falciparum (3D7) proliferation (AID 743322; call rule not given here;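 note: infected erythrocytes exposed to compound for 72 h before lysis; 100% = DMSO vehicle wells and 0% = 0.29 µM artemisinin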). The note with it: P. falciparum 3D7 proliferation; at 28.7 µM (top of the series) unless noted. In a few lines:
(§1)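 Erythrocytes infected with P. falciparum (0.3% parasitemia, 2.5% hematocrit) incubated with compounds 72 h at 37 C, 5% CO2. Lysis with saponin/Triton buffer containing SYBR Green I, overnight at room temperature in the dark; DNA fluorescence (485/535 nm) normalised to 0.29 uM artemisinin and DMSO.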
`Nc1ncn([C@@H]2O[C@H](CO)[C@@H](O)[C@H]2O)c(=O)n1`: the remaining parasite growth % (stronger effect = lower value) was found to be 103%. Same read-out and setting: the same measure for `Cc1cccc(C)c1NC(=O)C(C)N` (stereo unspecified): 92.4% [at 9.63 µM]; for `COCC(=O)O[C@]1(CCN(C)CCCc2nc3ccccc3[nH]2)CCc2cc(F)ccc2[C@@H]1C(C)C`: -2.7%; for `CN(C)CC/C=C1\c2ccccc2COc2ccccc21`: 96.2% [at 9.63 µM]. Same read-out and setting: the same measure for `CNCCC(Oc1ccccc1OC)c1ccccc1` (stereo unspecified): 104%. The same measure, in the same setting: the result for `CN1C[C@H](C(=O)N[C@]2(C)O[C@@]3(O)[C@@H]4CCCN4C(=O)[C@H](Cc4ccccc4)N3C2=O)C[C@@H]2c3cccc4[nH]cc(c34)C[C@H]21` reads -0.39%.

Another assay in a line: qHTS profiling for inhibitors of Plasmodium falciparum (DD2) proliferation (AID 743323; call rule not given here). The note with it: lower = more inhibition; at 28.7 µM (top of the series) unless noted. In a few lines:
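Parasite proliferation measured via DNA-dye fluorescence, as uninfected erythrocytes lack DNA. Cultures at 0.3% parasitemia and 2.5% hematocrit incubated 72 h with compound; signal scaled between vehicle and 0.29 uM artemisinin wells.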
As for `Nc1ncn([C@@H]2O[C@H](CO)[C@@H](O)[C@H]2O)c(=O)n1`, the activity, percent of control came to 121%. For `Cc1cccc(C)c1NC(=O)C(C)N` (stereo unspecified), the activity, percent of control was 99.5% [at 9.63 µM]. On the same count and under the same terms, the same measure for `COCC(=O)O[C@]1(CCN(C)CCCc2nc3ccccc3[nH]2)CCc2cc(F)ccc2[C@@H]1C(C)C`: -0.639%; for `CN(C)CC/C=C1\c2ccccc2COc2ccccc21`: 49.5% [at 9.63 µM]; for `CNCCC(Oc1ccccc1OC)c1ccccc1` (stereo unspecified): 48%. Same read-out and setting: the same measure for `CN1C[C@H](C(=O)N[C@]2(C)O[C@@]3(O)[C@@H]4CCCN4C(=O)[C@H](Cc4ccccc4)N3C2=O)C[C@@H]2c3cccc4[nH]cc(c34)C[C@H]21`: 0.0095%.

The nature of a further assay: qHTS profiling for inhibitors of Plasmodium falciparum (HB3) proliferation (AID 743324).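 Note: 100% = DMSO vehicle wells and 0% = artemisinin-treated control wells.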 The note with it: Plasmodium falciparum HB3 blood-stage proliferation; at 28.7 µM (top of the series). An excerpt:
Plasmodium falciparum is a virulent malarial parasite that kills 1-2 million people worldwide each year. Transmitted by mosquitoes, the sporozoite form of the parasite enters the blood stream to infect hepatocytes, where they become merozoites that infect red blood cells (erythrocytes). Within erythrocytes, merozoites begin a […] cycle of growth and division, after which the parasite is released to infect new red blood cells. Gametocytes, which form within erythrocytes as well, circulate in the bloodstream and are ingested by the mosquito, thereby completing the life cycle. To profile malarial isolates for differential chemical responses and to identify inhibitors of malarial growth, an assay that measures P. falciparum growth and replication within erythrocytes was employed. This assay uses a DNA binding fluorescent dye (SYBR Green) to detect parasite DNA following cell lysis. Because mature erythrocytes lack DNA, only Plasmodium-derived DNA is detected.
For screening 3 ul culture medium was dispensed into 1536 well black clear bottom plates (Aurora Biotechnologies) using a Multidrop Combi (Thermo Fisher Scientific Inc.), 23 nL compounds in DMSO were added by a pin tool (Kalypsys), and 5 ul of erythrocytes infected with P. falciparum (0.3% parasitemia, 2.5% hematocrit final concentration) were added. The plates were incubated at 37 C in a humidified incubator in 5% CO2 for 72 h, and 2 ul lysis buffer (20 mM Tris HCl, 10 mM EDTA, 0.16% saponin, […]% triton X, 10X SYBR Green I supplied as 10,000X […] by Invitrogen) was added to each well. The plates were mixed for 25 sec with gentle shaking and incubated overnight at room temperature in the dark. The following morning, fluorescence intensity at 485(14) nm excitation and 535(25) nm emission wavelengths was measured on an EnVision (Perkin Elmer) plate reader. Plate reads were normalized relative to the control inhibitor (0.29 uM artemisinin) and vehicle (DMSO) wells present on each plate and then corrected by an algorithm using vehicle-only control plates at the beginning and end of the compound plate stack.
With `Nc1ncn([C@@H]2O[C@H](CO)[C@@H](O)[C@H]2O)c(=O)n1`, the remaining proliferation (% of control), lower = more inhibition came out at 137%.

Turning to `COCC(=O)O[C@]1(CCN(C)CCCc2nc3ccccc3[nH]2)CCc2cc(F)ccc2[C@@H]1C(C)C`, the remaining proliferation (% of control), lower = more inhibition is -1.39%. Consider `CNCCC(Oc1ccccc1OC)c1ccccc1` (stereo unspecified), for which the remaining proliferation (% of control), lower = more inhibition turned out to be 91.8%.

As to `CN1C[C@H](C(=O)N[C@]2(C)O[C@@]3(O)[C@@H]4CCCN4C(=O)[C@H](Cc4ccccc4)N3C2=O)C[C@@H]2c3cccc4[nH]cc(c34)C[C@H]21`, the remaining proliferation (% of control), lower = more inhibition was -1.27%.

Another assay is described as follows: qHTS profiling of the MIPE4 collection as inhibitors of Plasmodium falciparum (3D7) proliferation (AID 743344; call rule not given here;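 note: scaled between DMSO vehicle wells and 0.29 µM artemisinin as full inhibition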). The note with it: P. falciparum 3D7 in erythrocytes, SYBR Green DNA fluorescence, 72 h; at 28.5 µM (top of the series). In a few lines: as §1
`CC(C)COCC(CN(Cc1ccccc1)c1ccccc1)N1CCCC1` (stereo unspecified) showed a parasite growth, % of DMSO control of 5.43%. On the same count and under the same terms, the result for `O=C1NCN(c2ccccc2)C12CCN(CCCC(c1ccc(F)cc1)c1ccc(F)cc1)CC2` reads 5.05%; that for `CN1C[C@H](C(=O)N[C@]2(C)O[C@@]3(O)[C@@H]4CCCN4C(=O)[C@H](Cc4ccccc4)N3C2=O)C[C@@H]2c3cccc4[nH]cc(c34)C[C@H]21`, 5.44%.

Another assay in a line: qHTS profiling of the MIPE4 collection as inhibitors of Plasmodium falciparum (DD2) proliferation (AID 743345; call rule not given here). The note with it: P. falciparum Dd2 in erythrocytes, SYBR Green DNA, 72 h; at 28.5 µM (top of the series). In a few lines: as §1
For `CC(C)COCC(CN(Cc1ccccc1)c1ccccc1)N1CCCC1` (stereo unspecified), the parasite growth remaining, % of DMSO control (lower = more inhibition) came out at 7.8%.

The compound `O=C1NCN(c2ccccc2)C12CCN(CCCC(c1ccc(F)cc1)c1ccc(F)cc1)CC2` had a parasite growth remaining, % of DMSO control (lower = more inhibition) of 9.4%. The same measure, in the same setting: the result for `CN1C[C@H](C(=O)N[C@]2(C)O[C@@]3(O)[C@@H]4CCCN4C(=O)[C@H](Cc4ccccc4)N3C2=O)C[C@@H]2c3cccc4[nH]cc(c34)C[C@H]21` reads 7.94%.

A further assay is described as follows: qHTS profiling of the MIPE4 collection as inhibitors of Plasmodium falciparum (DD2) proliferation (Rep 2) (AID 743346; call rule not given here). The note with it: P. falciparum Dd2 in erythrocytes, SYBR Green DNA, 72 h; at 28.5 µM (top of the series). Put shortly:
as §1
`CC(C)COCC(CN(Cc1ccccc1)c1ccccc1)N1CCCC1` (stereo unspecified) registered a parasite growth, % of control (lower = inhibition) of 16%. Still for that read-out and setting: the result for `O=C1NCN(c2ccccc2)C12CCN(CCCC(c1ccc(F)cc1)c1ccc(F)cc1)CC2` reads 11.8%; that for `CN1C[C@H](C(=O)N[C@]2(C)O[C@@]3(O)[C@@H]4CCCN4C(=O)[C@H](Cc4ccccc4)N3C2=O)C[C@@H]2c3cccc4[nH]cc(c34)C[C@H]21`, 11.7%.

A further assay is described as follows: qHTS profiling of the MIPE4 collection as inhibitors of Plasmodium falciparum (HB3) proliferation (AID 743347; call rule not given here;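 note: plate controls were DMSO vehicle wells for no effect and artemisinin wells for full effect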). The note with it: P. falciparum HB3 in erythrocytes, SYBR Green DNA, 72 h; at 28.5 µM (top of the series). In a few lines:
as §1
On to `CC(C)COCC(CN(Cc1ccccc1)c1ccccc1)N1CCCC1` (stereo unspecified), for which the growth, % of control amounted to 2.98%.

Compound `O=C1NCN(c2ccccc2)C12CCN(CCCC(c1ccc(F)cc1)c1ccc(F)cc1)CC2` displayed a growth, % of control of 4.02%. On the same count and under the same terms, the result for `CN1C[C@H](C(=O)N[C@]2(C)O[C@@]3(O)[C@@H]4CCCN4C(=O)[C@H](Cc4ccccc4)N3C2=O)C[C@@H]2c3cccc4[nH]cc(c34)C[C@H]21` reads 5.6%.
